Reference: PubChem BioAssay AID1903 (Southern Research Specialized Biocontainment Screening …, 2009)
Among all 310,000 compounds or so, about 1,200 (0.39%) were called active. No rule for the calls is given here. These entries were drawn from the full list. Potency and affinity values are given separately.

Target: Large T antigen (Simian virus 40) (UniProt P03070)
Assay: SV40 large T antigen inhibitors, biochemical (AID 1903)
Settings: SV40 large T antigen ATPase/helicase inhibition assay; at 20 µM; hits give high values

Large T antigen (Simian virus 40), sequence (P03070 whole entry, looked up): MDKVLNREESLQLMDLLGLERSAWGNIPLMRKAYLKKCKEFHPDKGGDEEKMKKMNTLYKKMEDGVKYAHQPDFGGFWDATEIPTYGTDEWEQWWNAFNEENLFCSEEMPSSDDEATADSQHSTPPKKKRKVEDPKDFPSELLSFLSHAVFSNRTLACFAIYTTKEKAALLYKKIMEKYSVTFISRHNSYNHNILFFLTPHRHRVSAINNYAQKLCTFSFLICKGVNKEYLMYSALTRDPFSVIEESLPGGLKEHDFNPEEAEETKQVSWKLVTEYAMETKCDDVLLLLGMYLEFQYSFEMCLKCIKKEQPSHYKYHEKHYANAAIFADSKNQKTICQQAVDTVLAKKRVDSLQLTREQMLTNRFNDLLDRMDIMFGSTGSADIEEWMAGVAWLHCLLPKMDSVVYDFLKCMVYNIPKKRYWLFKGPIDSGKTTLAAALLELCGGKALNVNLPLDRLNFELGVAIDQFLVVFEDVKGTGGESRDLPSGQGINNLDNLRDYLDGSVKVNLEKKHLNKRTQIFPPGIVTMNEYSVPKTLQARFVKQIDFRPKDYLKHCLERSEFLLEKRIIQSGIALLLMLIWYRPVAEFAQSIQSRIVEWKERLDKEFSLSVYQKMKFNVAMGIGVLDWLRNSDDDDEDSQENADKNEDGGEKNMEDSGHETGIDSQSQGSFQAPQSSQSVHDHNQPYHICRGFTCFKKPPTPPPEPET

inhibition, inactive:
CCNC(=O)c1c(NC(=O)C2COc3ccccc3O2)sc2c1CCCC2 (stereo not given) -3.17%
COc1ccc(/C=N/NC(=O)CNc2c(Br)cc(C)cc2Br)c(C(=O)O)c1OC -1.95%
Cc1nc(-c2nc(-c3c(C(=O)NNC(=O)Nc4cccc(Cl)c4)noc3C)cs2)cs1 8.51%
Cc1ccc(C(=O)OCC(=O)N2CC(C)CC(C)C2)cc1S(=O)(=O)N1CCOCC1 (stereo not given) -0.25%
COc1ccc(N(C(C)C(=O)Nc2ccc(S(=O)(=O)N3CCOCC3)cc2)S(C)(=O)=O)cc1 (stereo not given) 22.9%
Cc1ccc(S(=O)(=O)NNC(=O)Nc2ccc([N+](=O)[O-])cc2)c(C)c1 7.86%
NC(=O)COC(=O)CNC(=O)c1sc2ccccc2c1Cl 4.69%
c1ccc2cc(OCCOCCOc3ccc4ccccc4c3)ccc2c1 5.7%
CCN(CC)c1ccc(/C=C2/C(=O)ON=C2C)cc1 29.4%
CC1=NN(c2cccc(F)c2)C(=O)/C1=C/c1ccc(N(C)C)cc1 8.44%
Cc1oc2ccccc2c1CC(=O)NCCCN(C)C -4.93%
Cc1cc(C)n(C(=O)CNC(=O)c2ccccc2F)n1 9.87%
Cc1ccccc1NN=Nc1nc2c([nH]1)c(=O)n(C)c(=O)n2C 14.1%
Cc1ccc(NN=Nc2nc3c([nH]2)c(=O)n(C)c(=O)n3C)cc1 9.3%
OC(COc1c(F)cc(Br)cc1F)CN1CCOCC1 (stereo not given) 2.96%
O=C(CNC(=O)[C@@H]1Cc2ccccc2CN1)Nc1ccc2c(c1)OCCO2 10.2%
C/C=C/c1ccc(OCC(=O)O)c(OC)c1 10.3%
Cc1ccc2c(nc3s/c(=C\c4ccc(-c5ccccc5C(=O)O)o4)c(=O)n32)c1C 21.4%
Cc1ccc2nc(/C(C#N)=C/c3ccc(-c4ccccc4C(=O)O)o3)[nH]c2c1 24%
COc1cc(/C=C2/C(=N)N3C(c4ccccc4)=CSC3=NC2=O)ccc1OCC(=O)O 31%
C/C=C/c1ccc(OCC(=O)OCC)c(OC)c1 10.1%
CC1=C(C#N)c2nc(N)c(C#N)c(C)c2/C1=C\c1ccc(C)cc1 12.2%
COCCCNC(=O)/C(C#N)=C/c1ccc(OCC(=O)O)c(OC)c1 34.6%
CCOc1cc(-c2c(C)c(C)nc(N)c2C#N)ccc1O 17.1%
Cc1c(C(=O)Nc2ccccc2F)sc2ncn(CC(=O)N3CCCCC3)c(=O)c12 7.79%
Brc1cccc(/C=N/Nc2nc(N3CCCCC3)nc(N3CCCCC3)n2)c1 3.51%
CCOC(=O)c1ccccc1NC(=S)N1CCN(C2CCCCC2)CC1 7.91%
Cc1ccc2cccc(Oc3ncnc4scc(-c5ccc(Cl)cc5)c34)c2n1 25.5%
O=S(=O)(NCc1ccccn1)c1ccccn1 9.8%
CCn1cc(C(=O)N2CCN(c3ccccc3)CC2)c(=O)c2cc(S(=O)(=O)N3CCOCC3)ccc21 4.92%
CCOc1ccc(Br)cc1S(=O)(=O)Nc1cccnc1 11.2%
O=C(NCCc1ccccn1)C1CC(=O)N(Cc2ccccc2Cl)C1 (stereo not given) 15.4%
Brc1ccccc1-n1nnc(-c2cccnc2)n1 12.4%
CCCCN(C(=N)N1CCCCC1)c1nc(C)c([N+](=O)[O-])c(=O)[nH]1 9.69%
Nc1cc(=O)[nH]c(SCC(=O)NNC(=O)Cc2ccccc2)n1 10.8%
O=c1[nH]c(NC2CCCCC2)c([N+](=O)[O-])c(=O)[nH]1 4.57%
S=C1Cc2ccccc2C(c2ccc(Cl)cc2)N1 (stereo not given) 2.33%
CC(=O)Nc1ccc(NC(=O)CSc2nnc(C)c(=O)n2N)cc1 12.1%
Cc1ccc(NC(=O)CSc2nnc(-c3cnccn3)n2C)cc1C 29.7%
CCc1ccc(NC(=O)CSc2nnc(-c3cnccn3)n2C)cc1 14.9%
CCn1c(SCC(=O)Nc2ccc(NC(C)=O)cc2)nnc1C1CC1 12.8%
Cc1ccc(NC(=O)CSc2nnc(C)c(=O)n2N)cc1 14.2%
CCn1nnnc1SCC(=O)Nc1ccc(N(C)C)cc1 37.7%
CCCCn1nnnc1SCC(=O)Nc1ccc(C)cc1 -2.62%
CCn1c(SCC(=O)Nc2ccc(F)cc2)nnc1C1CC1 3.39%
O=C(CSc1ccc(-c2cccc([N+](=O)[O-])c2)nn1)NCc1ccccc1 11.8%
CCCc1cc(=O)oc2cc(OC3CCCCC3=O)ccc12 (stereo not given) 18.5%
O=C(O)COc1ccc2c(c1)OCCO2 -3.88%
CCOC(=O)c1sc2nc(CC(=O)OC)nc(NCCN(CC)CC)c2c1C 28.4%
COc1ccc(NC(=O)CSc2nnc(-c3ccco3)c(-c3ccco3)n2)cc1OC 26.9%
Cc1cccc(NC(=O)CSc2nnc(-c3ccco3)c(-c3ccco3)n2)c1 35%
COC(=O)/C=C1/C(=O)N/C(=N\c2nc(C)cc(C)n2)N1c1ccc(OC)cc1 3.13%
CCOc1cc(/C=N/NC(=O)c2cccc(S(=O)(=O)N3CCCC3)c2)ccc1OCC(=O)N(C)C 0.99%
COc1cc(/C=N/NC(=O)c2cccc(S(=O)(=O)N3CCCCC3)c2)cc(Br)c1O 10.6%
O=C(N/N=C/c1ccccn1)c1cccc(S(=O)(=O)N2CCCC2)c1 9.14%
COc1cc(/C=N/NC(=O)c2cccc(S(=O)(=O)N3CCCC3)c2)cc(OC)c1O 37.9%
O=C(N/N=C/c1cccnc1)c1cccc(S(=O)(=O)N2CCCC2)c1 17.7%
CC(=O)Nc1ccc(/C=N/NC(=O)c2cccc(S(=O)(=O)N3CCOCC3)c2)cc1 8.56%
C/C(CC(=O)NC1CCCCCC1)=N\NC(=O)c1cnccn1 0.37%
COC(CNC(=O)C(=O)Nc1cc2c3c(c1)CCN3C(=O)CC2)OC 6.3%
